Assay results taken from PubChem BioAssay.
Several values for one entry are separate records, joined by “and”; a condition that tells them apart may be missing. Equal entries are not always repeated. Activity calls are given as the source filed them. Unless noted, the rule behind the calls is not given here.

Experiments:
[1] = HepG2 liver cancer cell viability effects, profiling panel, resazurin fluorescence, 24 h, PK04 Diversity Set (AID 1172); conditions: higher = more signal; note: test concentration not given here
[2] = basal S. cerevisiae growth modulation, no modifier, primary screen, OD600, strain BY4716, 24 h, basal condition (AID 1173); conditions: OD600, 24 h, higher = more signal, called active from +8 up or from −8 down
[3] = MM1S myeloma cell viability, profiling panel, resazurin fluorescence, basal, 24 h, PK04 Diversity Set (AID 1174); conditions: higher = more signal, called active from +8 up or from −8 down;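 note: MM1S multiple myeloma cell line; test concentration not given here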
[4] = biological target: Dihydroorotate dehydrogenase (quinone), mitochondrial (Plasmodium falciparum (isolate 3D7)) (UniProt Q08210); assay: PfDHODH enzyme inhibitors, primary screen, biochemical, C-terminal His tag, absorbance 600 nm (AID 1175); conditions: DCIP absorbance 600 nm, higher = more signal, called active from +8 up or from −8 down;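 note: recombinant parasite enzyme with a five histidine tag at its C terminus; test concentration not given here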
[5] = P. aeruginosa biofilm formation inhibitors, primary screen, strain PAO1, LB-PBS medium, absorbance 600 nm (AID 1176); note: test concentration not given here; conditions: P. aeruginosa PAO1 growth/biofilm, A600, 12 h; higher = more signal
[6] = S. cerevisiae RM11-1a growth modifiers, primary screen, strain RM11-1a, OD600, basal, 24 h (AID 1177); conditions: OD600, 24 h, higher = more signal, called active from +8 up or from −8 down;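 note: cultures grown under basal conditions with no added stressor; test concentration not given here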
[7] = E. coli acrAB mutant growth effects, primary screen, E. coli filamentation inducers, strain DRC39, OD650, 24 h (AID 1178); conditions: higher = more signal, called active from +8 up or from −8 down;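 note: growth measured as culture turbidity by optical density at 650 nm; test concentration not given here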
[8] = E. coli acrAB mutant growth effects, primary screen, E. coli filamentation inducers, strain DRC39, OD650, 48 h (AID 1179);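 note: screen aims at cell division blockers that make cells filament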; conditions: E. coli DRC39 delta-acrAB growth, higher = more signal, called active from +8 up or from −8 down
[9] = RPMI8226 myeloma cell viability, profiling panel, resazurin fluorescence, basal, 24 h, PK04 Diversity Set (AID 1180); conditions: higher = more signal;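 note: RPMI8826 multiple myeloma cell line at 5000 cells per well; test concentration not given here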
[10] = biological target: E3 ubiquitin-protein ligase XIAP (Homo sapiens) (UniProt P98170); assay: XIAP binders, primary screen, biophysical, small-molecule microarray, fluorescence 635 nm (AID 1181); conditions: small-molecule microarray binding, higher = more signal;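 note: score merges 667 nm emission and signal to noise over triplicate slides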
Chain of E3 ubiquitin-protein ligase XIAP (Homo sapiens) (P98170 whole entry, looked up): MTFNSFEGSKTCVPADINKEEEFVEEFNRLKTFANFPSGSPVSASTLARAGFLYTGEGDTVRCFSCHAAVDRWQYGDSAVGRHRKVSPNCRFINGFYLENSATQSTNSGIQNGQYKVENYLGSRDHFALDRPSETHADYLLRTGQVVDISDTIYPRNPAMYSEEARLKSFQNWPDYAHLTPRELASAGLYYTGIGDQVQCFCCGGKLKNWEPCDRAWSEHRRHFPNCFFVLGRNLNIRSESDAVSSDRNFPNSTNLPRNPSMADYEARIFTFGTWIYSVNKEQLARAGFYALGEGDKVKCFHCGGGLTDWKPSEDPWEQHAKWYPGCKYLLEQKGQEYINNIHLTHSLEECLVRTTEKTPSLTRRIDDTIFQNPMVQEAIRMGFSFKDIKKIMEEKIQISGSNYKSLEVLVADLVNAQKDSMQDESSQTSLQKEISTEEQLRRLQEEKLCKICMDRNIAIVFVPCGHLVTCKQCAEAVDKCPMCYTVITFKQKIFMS

Chain of Dihydroorotate dehydrogenase (quinone), mitochondrial (Plasmodium falciparum (isolate 3D7)) (Q08210 whole entry, looked up): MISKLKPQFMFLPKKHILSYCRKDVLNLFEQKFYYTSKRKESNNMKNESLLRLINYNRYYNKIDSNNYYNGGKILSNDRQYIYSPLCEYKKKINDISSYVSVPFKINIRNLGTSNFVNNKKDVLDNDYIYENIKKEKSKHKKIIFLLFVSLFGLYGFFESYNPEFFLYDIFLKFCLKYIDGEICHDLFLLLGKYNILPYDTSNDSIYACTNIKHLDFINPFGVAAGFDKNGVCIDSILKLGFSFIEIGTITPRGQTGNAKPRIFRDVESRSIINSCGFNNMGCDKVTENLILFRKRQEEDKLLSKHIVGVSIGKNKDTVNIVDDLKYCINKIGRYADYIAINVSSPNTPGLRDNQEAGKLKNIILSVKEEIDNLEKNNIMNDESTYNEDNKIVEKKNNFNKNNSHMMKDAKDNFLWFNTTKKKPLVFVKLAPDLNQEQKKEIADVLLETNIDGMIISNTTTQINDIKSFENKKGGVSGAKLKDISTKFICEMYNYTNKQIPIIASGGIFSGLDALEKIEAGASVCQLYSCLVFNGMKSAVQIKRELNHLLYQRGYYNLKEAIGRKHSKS

SMILES	z-score [1]	z-score [2]	z-score [3]	composite z-score [4]	z-score [5]	z-score [6]	z-score [7]	z-score [8]	z-score [9]	composite z-score [10]
C=C[C@@H](OC)[C@H](O)c1ccc(OC)c(O)c1	-0.246 and 0.49	-1.28 (inactive) and -1.67 (inactive)	-0.72 (inactive) and 0.989 (inactive)	0.229 (inactive) and -0.344 (inactive)	0.152 (inactive)	0.119 (inactive) and -1.5 (inactive)	-0.0985 (inactive) and 1.78 (inactive)	-0.489 (inactive) and 1.38 (inactive)	-1.04 and 0.51	-0.319 and -0.148
O=c1n(-c2ccccc2)c(=O)n2n1CC[C@@H]1C(=NOC[C@@H](O)COCc3ccco3)[C@H]3O[C@H]3[C@@H](O)[C@@H]12	-0.618 and -0.581	-0.428 (inactive) and 0.804 (inactive)	0.467 (inactive) and -0.453 (inactive)	-2.79 (inactive) and 0.389 (inactive)	0.413 (inactive) and -0.455 (inactive)	-0.37 (inactive) and 0.962 (inactive)	-0.417 (inactive) and 0.0343 (inactive)	-0.802 (inactive) and -0.756 (inactive)	0.0942 and -0.433	-0.0085 and -0.434
C=C[C@H](C)[C@H](O)c1ccc(O)c2ccccc12	0.26 and 0.0956	-8.01 (active) and -8.42 (active)	-0.709 (inactive) and -0.107 (inactive)	-1.87 (inactive) and -1.49 (inactive)	1.32 (inactive) and 1.45 (inactive)	-1.6 (inactive) and -2.52 (inactive)	1.06 (inactive) and 1.82 (inactive)	1.31 (inactive) and 1.91 (inactive)	-0.54 and 0.1	-0.0659 and 0.116
CCOC(=O)C[C@H]1[C@H](OC(=O)c2ccccc2-c2ccccc2)[C@@H](NC(=O)Cc2ccc(OC)cc2)c2cc(OCCCO)ccc2N1C(=O)c1ccc2ccccc2n1	0.528 and 0.85	-1.31 (inactive) and -0.5 (inactive)	1.19 (inactive) and 0.644 (inactive)	0.34 (inactive) and 0.282 (inactive)	0.456 (inactive)	-0.484 (inactive) and -0.0944 (inactive)	2.5 (inactive) and 0.544 (inactive)	1.25 (inactive) and 0.422 (inactive)	-0.0946 and 0.108	-0.289 and 0.299
CCOC(=O)NN=C1C[C@@H](O)[C@@H](O)[C@@H]2[C@@H]3C(=O)N(Cc4ccccc4)C(=O)[C@@H]3CC[C@@H]12	0.213	0.331 (inactive)	-1.17 (inactive)	0.0897 (inactive)	0.529 (inactive)	0.371 (inactive)	0.199 (inactive)	-0.951 (inactive)	0.561	1.34
CCOC(=O)C[C@H]1[C@H](OC(=O)c2ccccc2-c2ccccc2)[C@@H](NC(=O)Cc2ccc(OC)cc2)c2cc(OCCCO)ccc2N1C(=O)Cc1ccc(OC)cc1	1.5 and 0.156	0.324 (inactive) and 0.67 (inactive)	0.783 (inactive) and 0.0875 (inactive)	1.08 (inactive) and 0.343 (inactive)	0.531 (inactive)	0.6 (inactive) and 0.0342 (inactive)	1.56 (inactive) and -0.539 (inactive)	0.949 (inactive) and -0.39 (inactive)	0.844 and 0.125	0.202 and -0.188
C=C[C@@H](C)[C@@H](O)c1ccc(O)c2ccccc12	-0.278 and 0.0891	-14.7 (active) and -15 (active)	-0.938 (inactive) and -1.51 (inactive)	-2.38 (inactive) and -3.35 (inactive)	0.814 (inactive) and -0.0697 (inactive)	-0.143 (inactive) and 0.291 (inactive)	0.652 (inactive) and 0.297 (inactive)	0.347 (inactive) and 0.106 (inactive)	-0.777 and -1.42	-0.22 and 1.24
CC(C)OC(=O)C=C1C[C@@H](c2cccc(C(F)(F)F)c2)O[C@@H](c2cccc(C(F)(F)F)c2)O1	-0.115 and 0.0158	0.308 (inactive) and 0.626 (inactive)	-1.7 (inactive) and 0.108 (inactive)	-2.02 (inactive) and -2.59 (inactive)	0.834 (inactive) and 0.269 (inactive)	0.69 (inactive) and -0.0601 (inactive)	-0.169 (inactive) and -0.948 (inactive)	1.04 (inactive) and 0.509 (inactive)	-0.899 and 0.393	-0.195 and 0.163
C=CCN(C(=O)C(c1cccs1)N(CCOCCO)C(=O)/C=C\C(=O)O)c1ccc(OC)cc1 (stereo not given)	0.591 and 0.232	-1.32 (inactive) and -1.58 (inactive)	0.0173 (inactive) and 0.605 (inactive)	-1.05 (inactive) and -2.65 (inactive)	1.07 (inactive)	-1.64 (inactive) and -1.09 (inactive)	0.997 (inactive) and 1.72 (inactive)	1.21 (inactive) and 2 (inactive)	1.25 and 0.952	0.336 and -0.325
C=CCN(CCCCC)C(=O)C1N(c2ccc(CCO)cc2)C(=O)C2C(C(=O)O)C3C=CC21O3 (stereo not given)	-0.572 and -0.506	-0.058 (inactive) and 0.644 (inactive)	-0.933 (inactive) and -1.12 (inactive)	-0.0016 (inactive) and 0.598 (inactive)	0.317 (inactive) and 0.606 (inactive)	-0.611 (inactive) and -0.297 (inactive)	-0.623 (inactive) and -0.0654 (inactive)	-0.689 (inactive) and -0.552 (inactive)	-0.871 and -1.15	-0.193 and -0.0559
CO[C@@H]1C=CCC(=O)N2CCC[C@H]2C(=O)OC[C@H](C)C(=O)OC[C@H]1C	0.445	-0.774 (inactive)	-0.694 (inactive)	0.634 (inactive)	-0.72 (inactive)	0.134 (inactive)	1.08 (inactive)	0.858 (inactive)	0.312	0.0595
C[C@@H]1CC[C@H]2C(=O)NC[C@@H](O)CN2[C@H]1c1ccc(Br)cc1	-0.278 and -0.27	-0.228 (inactive) and -0.64 (inactive)	-0.503 (inactive) and 0.138 (inactive)	-0.679 (inactive) and 0.382 (inactive)	0.684 (inactive) and -0.27 (inactive)	-0.154 (inactive) and 0.502 (inactive)	0.514 (inactive) and 0.669 (inactive)	-0.882 (inactive) and 0.26 (inactive)	-0.149 and 0.435	-0.0238 and -0.102
C[C@@H]1CC[C@H]2C(=O)N3[C@@H](CC[C@@H](C)[C@@H]3c3ccc(-c4ccco4)cc3)C(=O)N2[C@H]1c1ccc(-c2ccco2)cc1	-0.458 and 0.764	0.666 (inactive) and -1.56 (inactive)	-0.316 (inactive) and 1.14 (inactive)	-1.48 (inactive) and -7.32 (inactive)	0.143 (inactive)	0.43 (inactive) and -0.546 (inactive)	0.0111 (inactive) and 0.845 (inactive)	-0.0533 (inactive) and 0.0395 (inactive)	0.136 and 1.2	-0.0559 and 0.217
C[C@@H](ON=C1[C@H]2CCn3c(=O)n(-c4ccccc4)c(=O)n3[C@H]2[C@H](O)[C@@H]2O[C@H]12)c1cn([C@H](CO)Cc2ccccc2)nn1	-1.08	0.394 (inactive)	-1.42 (inactive)	-0.469 (inactive)	-0.525 (inactive)	0.122 (inactive)	0.777 (inactive)	1.12 (inactive)	-1.65	-0.0208
CCOC(=O)[C@H](CC(C)C)NC(=O)CCC1CC(OC(=O)NCc2cccc3ccccc23)CC2(CCCC(COC(=O)NCc3ccccc3)O2)O1 (stereo not given in full)	0.928	-1.76 (inactive)	1.06 (inactive)	-0.621 (inactive)	-0.0326 (inactive)	-0.527 (inactive)	-0.482 (inactive)	-0.102 (inactive)	0.588	-0.125
CCOC(=O)NN=C1C[C@@H](O)[C@@H](O)[C@@H]2[C@@H]3C(=O)N(Cc4ccc5c(c4)OCO5)C(=O)[C@@H]3CC[C@@H]12	0.321	-0.143 (inactive)	0.591 (inactive)	-0.225 (inactive)	0.246 (inactive)	0.52 (inactive)	0.69 (inactive)	0.819 (inactive)	0.457	-0.492
C=CCN(Cc1ccccc1)C(=O)C1N(c2c(Cl)cccc2CO)C(=O)C2C(C(=O)O)C3C=CC21O3 (stereo not given)	0.753 and -0.367	-2.14 (inactive) and -0.245 (inactive)	1.33 (inactive) and -0.324 (inactive)	-0.33 (inactive) and 0.994 (inactive)	-0.236 (inactive) and -0.329 (inactive)	-3.44 (inactive) and 0.92 (inactive)	2.24 (inactive) and -0.745 (inactive)	2.55 (inactive) and -0.89 (inactive)	0.565 and -0.662	0.0379 and -0.051
